High-throughput results (PubChem BioAssay)
USP2a inh – blocks human ubiquitin-specific protease USP2a; O75604; USP2 core, Ub-CHOP2 coupled fluorogenic reporter, 485/531; Potency, µM (series often up to 38.3 µM), without a hit: at the highest dose activity change, negative = inhibition, usual class: inhibitors; 330,000 tested, 0.01% active; AID 463254;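 further: potency means the concentration at half of the fitted maximal effect; plate controls were DMSO wells for no effect and full inhibition by NEM control for full effect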
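USP2 core (10nM final) preincubated 30min RT with compound in 20mM Tris-HCl pH 8.0, 2mM CaCl2, 2mM beta-mercaptoethanol, 0.05% CHAPS; 25nM Ub-CHOP2 plus 25nM reporter substrate added, fluorescence (Ex485/Em531) read after 60min.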
Pin1 inh – human Pin1 inhibition; Q13526; Pin1 FP peptide displacement, HiFluor488, 10 min; Potency, µM (top dose mostly 115 µM), without a hit: at the top dose activity, negative = inhibition, hits mostly inhibitors; 390,000 tested, 0.009% active; AID 504891; active means well fitted inhibition curve with a large enough effect in the polarisation, with a control signal flat, not every such curve was filed as active; inconclusive means small, poorly fitted or top-dose-only effect, or effect the other way, or a change in a side signal; inactive means no such curve, though single readings can be large or run the other way; the % refers to the polarisation; further: potency means the concentration at half of the fitted maximal effect; on the % scale 0 is the no-effect control and ±100 the full control effect
a7 integrin act – activates integrin-mediated alleviation for muscular dystrophy; 350,000 tested, 0.064% active; Potency, µM (series often up to 38.3 µM), without a hit: top-dose activation, hits mostly activators; alpha7betagal myoblasts, beta-gal FDG fluorescence, 48 h;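 further: potency means the concentration at half of the fitted maximal effect; 100% = response of the positive control SU9516; nearly all actives have a fitted effect of over 60% in size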
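alpha7betagal+/- myoblasts (passage 13, 250/well) treated 48 h at 37C with compounds at 1:260 dilution of DMSO stock. Lysed, then beta-galactosidase activity read as FDG fluorescence (ex 480/em 540) after 30 min, with pre-read for autofluorescence.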
PKM2 act – increases activity of human pyruvate kinase M2; P14618; purified PKM2, Kinase-Glo ATP luminescence, activation; response scale: 0% is enzyme alone, no compound; Potency, µM (series often up to 57.5 µM), without a hit: at the highest dose activation, actives largely listed as activators; 260,000 tested, 0.34% active; AID 1631; further: potency means the concentration at half of the fitted maximal effect; on the % scale 0 is the no-effect control and ±100 the full control effect; nearly all actives have a fitted effect of over 55% in size
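hPK-M2, >95% pure; 0.1 mM ADP / 0.5 mM PEP final; imidazole pH7.2 buffer w/ 7 mM MgCl2, 50 mM KCl; 1 h RT; Kinase-Glo lum. Intermediate enzyme activity for dual inhibitor/activator qHTS.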
IL-2 act – activates IL-2 in a cell-based reporter assay. IL-2 activation reporter assay, cell-based qHTS; stimulated with anti-CD3/CD4/CD28 beads; in transgenic mouse T cells. activation, % (series mostly up to about 46 µM). 360,000 tested, 0.065% active; in the data active means activation above about 50%; inconclusive means mostly about 30% to 49%; further: 0% is about no effect
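Unstimulated transgenic mouse T cells preincubated 60 min with compound, then stimulated with anti-CD3/anti-CD4-coated beads plus anti-CD28 for 18 h at 37 degrees C. IL-2 response read as EGFP and DsRed fluorescence by plate cytometry.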
ClpP mod – qHTS Assay for Activators of ClpP; ATP-dependent Clp protease proteolytic subunit (Bacillus subtilis (strain 168)), P80244; 340,000 tested, 1.9% active; purified B. subtilis ClpP, FRET peptide cleavage, 20 min; AID 651965, 2013; Potency, µM (series often up to 57.5 µM), for inactives: at the highest dose activity change, negative = active; active means well fitted falling curve with a large enough effect; inconclusive means small, poorly fitted or top-dose-only effect; inactive means no such curve, though single readings can be large or run the other way; further: potency means the concentration at half of the fitted maximal effect; the source files actives as falling curves though it sought activators and does not explain the sign; nearly all actives have a fitted effect of over 65% in size
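ClpP 10 microg/mL final, pH 8 Tris/KCl buffer with BSA, glycerol, Tween-20; compound pinned in; FRET-FV substrate; RT 20 min; Ex320/Em430; ΔFRET vs ADEP 5.8 microM, DMSO, no enzyme.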
* hit, by the source's call; ? = inconclusive; . = no result shown; ! = a repeat was not active; [ ] = remark or other dose. Compounds with a hit are over-represented: about 1.9% of the library has one in this group of screens. Unless noted, the call rests on the fitted dose curve; in most records, active means well fitted curve in the direction sought with a large enough effect; inconclusive means small, poorly fitted or top-dose-only effect, or another doubt; inactive means no such curve, though single readings can be large; an effect the other way counts as inactive or inconclusive.

SMILES	USP2a inh	Pin1 inh	a7 integrin act	PKM2 act	IL-2 act	ClpP mod
CC1(C)CC(=O)C=C(Nc2ccc(OCC(F)(F)C(F)F)cc2)C1	3.9%	1.4%	-10.6%	3.9%	-0.2	17.8µM*
O=C(c1ccccc1O)N(Cc1ccco1)Cc1cccs1	.	-16.0%	.	.	.	.
CCOC(=O)c1c(NC(=O)COC(=O)CCOc2ccccc2C)sc(C(=O)NC)c1C	0.1%	15.4%	-13.7%	.	0.1	20µM*
c1ccc(-c2cc(-c3nc4ccccc4[nH]3)c3ccccc3n2)cc1	-1.8%	17.7%	?	0.5%	-1.4	17.8µM*
CCc1ccc(-c2nc3ccc(Br)cc3c(C(=O)O)c2C)s1	-0.1%	-3.2%	?	.	1.5	25.1µM*!
COc1ccc(-c2ccc(F)cc2)cc1C1C2C=CCC(C)C2C(=O)N1Cc1ccccc1 (stereo not given)	.	1.7%	.	.	.	.
CCOC(=O)c1c(-c2ccc(C)o2)csc1NC(=O)COC(=O)c1cccs1	-5.5%	34.4%	12.9%	3.16µM*	-0.8	-25.7%
COc1ccc(-c2nc(C#N)c(NCCc3ccccc3)o2)cc1	0.6%	1.4%	-11.3%	-3.0%	-2.2	31.6µM*
Nc1nc(=S)[nH]c2n[nH]nc12	.	.	.	.	.	-1.8%
Clc1nc(NCC2CCCO2)c2[nH]cnc2n1 (stereo not given)	.	0.9%	.	.	.	-4.6%
Cc1onc(-c2c(F)cccc2Cl)c1C(=O)Nc1nnc(-c2ccccc2)s1	3.5%	?	23.7%	7.7%	-2.2	31.6µM*
Cc1ccc(CNC(=O)c2nn(-c3ccc(Cl)cc3)nc2CO)cc1	.	-0.5%	.	.	.	25.1µM*
CCCCc1cc2c(cn1)=C(OC(=O)c1cccs1)C(C)(OC(=O)CC)C(=O)C=2 (stereo not given)	.	.	.	4.2%[11.5 µM]	.	.
CCN(CC(=O)N1CCOCC1)S(=O)(=O)c1cc(Cl)ccc1Cl	-0.5%	-5.8%	36.7%	-1.3%	-2.2	31.6µM*
Cc1ccc(-n2ncc3c(NC4CCCCCC4)ncnc32)cc1Cl	.	-4.5%	.	.	.	31.6µM*
CCN(CC)c1ccc(/C=N/OC(C)C(=O)Nc2ccc(C)cc2)cc1 (stereo not given)	0.9%	29.1%	-44.6%	-4.7%	-2.8	28.2µM*
Cc1ccc2nc(CS)[nH]c2c1	.	.	.	.	.	9.8%
COc1cccc(C2c3c(ncn(-c4ccccc4-c4ccccc4)c3=N)Oc3ccc4ccccc4c32)c1 (stereo not given)	.	17.1%	.	.	.	.
COc1ccc(NC(=O)C(=O)NCC(c2cccnc2)N2CCc3ccccc3C2)cc1 (stereo not given)	.	?	.	.	.	-5.6%
Cc1c(OCC(=O)OC(C)(C)C)ccc2c3c(c(=O)oc12)CCC3	-1.6%	0.9%	-49.8%	20.8%	0.0	28.2µM*
Cc1cc(C)cc(OCC(=O)Nc2nc3c(s2)CC(C(C)(C)C)CC3)c1 (stereo not given)	.	-2.0%	.	.	.	1.5%
O=C(C[n+]1ccccc1)c1ccc(O)c(O)c1	.	.	.	.	.	1.8%
CCSc1nc(N2CCCCC2)c2c(c1C#N)CCCC2	?	?	1.7%	0.3%	-0.2	?
CN(C)/C=C(\C(=O)c1ccc(F)cc1F)c1nnnn1-c1ccccc1	2.6%	-1.0%	13.3%	15.8µM*	-2.3	-7.4%
COc1cc2cc(CN(Cc3cccs3)C(=S)Nc3ccccc3)c(=O)[nH]c2cc1OC	-0.4%	2.6%	5.7%	1.7%	-1.8	10µM*
SMILES	USP2a inh	Pin1 inh	a7 integrin act	PKM2 act	IL-2 act	ClpP mod
Cc1cccn2c(N)c(-c3ccccc3)nc12	-1.3%	-1.8%	7.8%	-10.1%	-1.3	15.8µM*
c1csc(-c2cnc3ccccc3n2)c1	-2.9%	-0.5%	-13.2%	-12.7%	-1.5	6.31µM*
Cc1[nH]nc2c1C(c1ccsc1C)C(C#N)=C(N)O2 (stereo not given)	3.7%	0.4%	-26.9%	11.2%	-0.7	-0.5%
Nc1ccc(C(=O)OCc2nc3ccccc3[nH]2)cc1	3.7%	0.3%	7.6%	-2.9%	-0.2	0.5%
Cc1cccc(CNc2ncnc3ccc(-c4ccc5c(ccn5C)c4)cc23)c1	2.5%	.	.	.	.	.
CC(C)C(NC(=O)CN1C(=O)c2cccc3cccc1c23)C(C)C	-1.0%	4.3%	-26.0%	3.0%	-0.6	?
COc1ccc(N2C(=O)CC(Sc3nnnn3-c3ccc(F)cc3)C2=O)cc1 (stereo not given)	9.2%	6.6%	-60.3%	28.2µM*	-0.8	.
COc1cc(/C=C/C(=O)Nc2nnc(C(C)(C)C)s2)cc(OC)c1OC	0.5%	3.2%	-9.0%	-0.8%	-0.9	31.6µM*
C=C(CC[C@]12OC(C(=O)O)C(O)(C(=O)O)C(C(=O)O)(O1)C(OC(=O)/C=C/[C@@H](C)C[C@@H](C)CC)C2O)[C@@H](OC(C)=O)[C@H](C)Cc1ccccc1 (stereo not given in full)	.	.	.	.	.	0.3%
COc1cc2c(NC3CCN(C)CC3)nc(N3CCCCC3)nc2cc1OCCCN(C)C	.	.	.	.	.	4.4%
C=CCOC(=O)COc1ccc2c(C)c(C)c(=O)oc2c1C	-0.1%	-5.4%	18.0%[7.66 µM]	0.7%	-4.1	15.8µM*
COc1ccc2nc(C)cc(C(=O)O)c2c1	5.0%	-0.4%	2.0%	-8.3%	0.2	8.91µM*
Cc1ccc(C)c(Oc2cc(NC(=O)CCCn3nc(C)c([N+](=O)[O-])c3C)cc([N+](=O)[O-])c2)c1	3.9%	0.5%	-51.2%	-1.8%	0.4	-0.7%
COc1ccc(C(=O)Cc2nnc(C)s2)cc1	1.1%	4.4%	-6.3%	3.2%	-0.6	20µM*
O=C(O)Cn1cc(/C=c2/sc3nc4ccccc4n3c2=O)c2ccccc21	1.1%	51.1%	2.5%	-0.4%	166.0*	.
COc1ccc(-c2cc(C(=O)N3CCN(c4cccc(C)c4C)CC3)c3ccccc3n2)cc1OC	4.5%	39.6%	-37.7%	.	0.3	25.1µM*
COc1cccc(NC(=O)c2cc(-c3ccccn3)nc3ccccc23)c1	2.5%	-5.9%	-5.8%	.	-6.2	12.4%
CNc1c(Cl)cc(C=O)cc1Cl	.	.	.	.	.	-3.6%
Cc1ccc(CNC(=O)CCC(=O)Nc2nnc(C3CCCCC3)s2)cc1	1.7%	-2.7%	24.9%	-13.2%	-0.1	28.2µM*
COCCNc1oc(-c2ccc(COc3ccc(OC)cc3)o2)nc1C#N	.	-19.4%	.	.	.	?
